# This excerpt belongs to a sample that is enriched for hits.
# TbPYK inhibitor: inhibitors of Trypanosoma brucei pyruvate kinase; Q57TT1; TbPYK enzyme, Kinase-Glo Plus ATP luminescence, 45 min; Potency, µM (titrated, usually from 76.8 µM), without a hit: top-dose activity, negative = inhibition, actives largely listed as inhibitors; 0.12% of 410,000 active; also: potency is read from the fitted curve at half-maximal effect; % is scaled to controls: 0 for no effect and ±100 for the full control effect; nearly all actives have a fitted effect of over 50% in size
#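 Glycolytic pyruvate kinase of T. brucei was incubated with substrate, test compound and 130 uM ADP for 45 minutes at room temperature. Luminescent Kinase-Glo Plus signal was measured after 10 minutes.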
# Shiga inhibitor: blocks Shiga toxin action in Vero cells | 9.2% of 290,000 active | inhibition, % at 38.7 µM | Vero cells, Shiga toxin protein synthesis inhibition reporter; in the data active = inhibition mostly above about 28%, no sharp cut-off; inactive = mostly below about 43%; also: 0% is about no effect
# FBPA Giardia inh: blocks Giardia fructose-bisphosphate aldolase activity | A8B2U2 | purified Giardia FBPA | Potency, µM (highest dose often 59.6 µM), for inactives: at the highest dose activity, negative = inhibition, actives largely listed as inhibitors | 0.71% of 290,000 active; also: potency is read from the fitted curve at half-maximal effect; % is scaled to controls: 0 for no effect and ±100 for the full control effect; nearly all actives have a fitted effect of over 55% in size
#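 40 nM FBPA preincubated 10 min at RT with compound (up to 57.5 uM final), then substrate plus GAPDH/TPI/NAD/arsenate coupling and diaphorase/resazurin added. Fluorescence read after 20 min at RT, 525/598 nm.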
# RE007 growth inh: less growth of the S. pombe RE007 Vpr strain | S. pombe RE007 Vpr strain, BacTiter-Glo ATP luminescence, 24 h | 0.21% of 360,000 active | Potency, µM (titrated, usually from 92.2 µM), inactives show top-dose activity change, negative = less growth, actives largely listed as inhibitors | AID 651644; active = well fitted falling curve with a large enough effect; inconclusive = small, poorly fitted or top-dose-only effect; inactive = no such curve, though single readings can be large or run the other way; also: potency is read from the fitted curve at half-maximal effect; % is scaled to controls: 0 for no effect and ±100 for the full control effect; nearly all actives have a fitted effect of over 50% in size
#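 Fission yeast RE007 carrying one integrated HIV-1 vpr copy, seeded at OD 0.01 in PMG+AL medium with 23 nL pinned compound. Grown 24 h at 30 degrees; viability read by BacTiter-Glo luminescence after 5 min.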
# CHX counter: affects cycloheximide protein synthesis inhibition readout, counter-screen; 12% of 300,000 active; cell reporter, cycloheximide protein synthesis inhibition counterscreen; max response, %; in the data active = max response mostly above about 13%, no sharp cut-off; inactive = mostly below about 14%; also: read at 38.3 µM for the half of the compounds with a filed dose; 0% is about no effect
# LmPK inhibitor: blocks Leishmania mexicana pyruvate kinase activity; Q27686; purified LmPK, Kinase-Glo ATP luminescence, 1 h; Potency, µM (doses to about 57.5 µM), for inactives: top-dose activity change, negative = inhibition, usual class: inhibitors; 0.37% of 290,000 active; also: potency is read from the fitted curve at half-maximal effect; % is scaled to controls: 0 for no effect and ±100 for the full control effect
# Target sequence (Q27686 whole entry, looked up): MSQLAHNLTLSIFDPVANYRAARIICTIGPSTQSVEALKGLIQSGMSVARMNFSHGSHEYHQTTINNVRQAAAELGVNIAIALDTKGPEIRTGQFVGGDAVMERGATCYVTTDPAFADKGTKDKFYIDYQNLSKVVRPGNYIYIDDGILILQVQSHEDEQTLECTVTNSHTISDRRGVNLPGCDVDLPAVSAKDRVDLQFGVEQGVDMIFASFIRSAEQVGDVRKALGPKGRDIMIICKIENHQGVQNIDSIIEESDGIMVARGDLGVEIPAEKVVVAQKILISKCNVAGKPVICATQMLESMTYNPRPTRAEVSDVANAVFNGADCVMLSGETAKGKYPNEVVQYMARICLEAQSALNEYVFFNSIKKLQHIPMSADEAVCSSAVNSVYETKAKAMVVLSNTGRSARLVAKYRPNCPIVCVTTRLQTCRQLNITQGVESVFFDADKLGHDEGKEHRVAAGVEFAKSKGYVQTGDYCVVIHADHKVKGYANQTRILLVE
#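 Kinase-Glo luminescence read after 1 h RT reaction of 0.1 nM LmPK with 0.5 mM PEP and 0.1 mM ADP. Activity scaled between uninhibited and enzyme-free controls.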
# The depositor's hits bear a star; ? = inconclusive; nt = not tested or not shown; + = active, no number; [ ] = remark or other dose. Unless noted, calls follow the shape of the dose curve; as a rule, active = well fitted curve in the direction sought with a large enough effect; inconclusive = small, poorly fitted or top-dose-only effect, or another doubt; inactive = no such curve, though single readings can be large; an effect the other way counts as inactive or inconclusive.
SMILES,TbPYK inhibitor,Shiga inhibitor,FBPA Giardia inh,RE007 growth inh,CHX counter,LmPK inhibitor
COc1cc(CO)ccc1OCC(=O)N1CCc2ccccc21,-1%,24*,2%,3%,19*,-1%
COC(=O)c1ccccc1NC(=O)c1ccc(CN2CC(=O)N3CCCCC3C2=O)cc1 (configuration not stated),-8%,nt,nt,nt,nt,nt
CN=CC1=C(O)c2ccccc2C1=O,4%,76*,0%,-7%,41*,1%
CN(CC(=O)Nc1ccc(F)c(F)c1F)C(=O)c1ccc(=O)[nH]c1,3%,50*,nt,-17%,38*,-24%
Cn1c2cc(S(C)=O)sc2c2cnn(Cc3ccccc3F)c(=O)c21 (configuration not stated),nt,-3,nt,nt,-8,nt
O=C(CCc1ccc(S(=O)(=O)N2CCOCC2)cc1)OCC(=O)c1ccccc1F,3%,nt,nt,10%,nt,nt
COc1ccccc1C(=O)NNC(=O)c1ccc(Br)cc1,-1%,15,-14%,-27%,10*,7%
Cc1ccc(/C=C2/C(=O)NC(=O)N(CC3CCCO3)C2=O)s1 (configuration not stated),-15%,97*,-2%,4%,10,2%
CCc1nonc1NC(=O)c1oc2c(C)c(C)ccc2c1C,1%,3,0%,1%,2,1%
Cc1ccc(CNC(=O)c2ccc3c(c2)NC(=O)C(CS(=O)(=O)Cc2ccc(F)cc2)N3)cc1 (configuration not stated),-5%,nt,nt,nt,nt,nt
O=C(Nc1ccc(C(=O)N2CCCC2)cc1)c1ccc2c(c1)OCO2,1%,36,3%,?,27*,16µM*
CCOc1ccc(N=Nc2c(C)noc2C)cc1,4%,41,-3%,2%,28*,-2%
O=C(COc1ccc2c(c1)CCC2)NCc1ccccc1,1%,15,-2%,?,15,4%
C(=N\Nc1nc2ccccc2s1)/c1ccccn1,-16%,-25,?,14µM*,-5,?
CCC(=O)NC(=S)Nc1ccc(-c2nc3ccccc3s2)cc1,-1%,69*,0%,-15%,49*,-3%
O=c1[nH]c(O)c(N=Nc2ccc(SC(F)F)cc2)c(=O)[nH]1,-4%,36,2%,-9%,20*,-1%
Cn1c(=O)[nH]c(=O)c2c1nc(NCCCO)n2Cc1ccc(F)cc1,-1%,79*,11%,16%,16,-8%
Cc1ccc(N2CC(O)(c3cccs3)[N+]3=C2CCCC3)cc1 (configuration not stated),-1%,-9,3%,-24%,-1,3%
Cc1ccc(N2NC(C)(c3cccs3)NC2=S)cc1 (configuration not stated),-3%,74*,-12%,0%,31*,6%
O=C(CSc1nnc(-c2ccco2)o1)NC1CCCCCC1,-4%,-9,-1%,1%,-3,10%
Clc1ccccc1CO/N=C1\CCCc2nonc21,-8%,17,3%,4%,15*,1%
CC1=C(C(=O)Nc2ccccc2)C(c2ccc(C(=O)O)cc2)n2ncnc2N1 (configuration not stated),-5%,nt,nt,nt,nt,nt
Cc1ccc(-n2nc3ccc(NC(=S)NC(=O)/C=C/c4ccco4)cc3n2)cc1,0%,37*,4%,-1%,12,1%
CC1=NN(C(=O)c2ccccc2F)C(O)(c2ccc(Cl)cc2)C1 (configuration not stated),-4%,57,-14%,4%,15,-1%
Cn1c(SCc2ccccc2F)nnc1-c1cnccn1,2%,111*,-3%,10%,75*,-5%
SMILES,TbPYK inhibitor,Shiga inhibitor,FBPA Giardia inh,RE007 growth inh,CHX counter,LmPK inhibitor
O=C(Nc1cccc(S(=O)(=O)NC2=NCCC2)c1)c1ccccc1,2%,nt,nt,29%,nt,nt
Cc1nc(N=C(N)N)nc2ccccc12,4%,-4,1%,-3%,8,3%
Cc1ccc(NC(=O)C(=O)NCCc2c[nH]c3ccccc23)cc1C,4%,-6,8%,-17%,2,1%
Cc1ccc(N=Nc2c(N)n(-c3ccccc3)[nH]c2=O)cc1,-16%,122*,-4%,-17%,38*,-7%
CC(C)c1ccc(NC(=O)CCNC(=O)N2CC(=O)Nc3ccccc32)cc1,10%,2,nt,0%,-1,3%
O=C(CC(c1ccccc1)c1cc(Cl)ccc1O)N1CCOCC1 (configuration not stated),-1%,-8,1%,-2%,-4,1%
OC1CCN(c2c3c(nc4cc(-c5ccc(F)cc5)nn24)CCC3)CC1,5%,-6,-1%,-21%,2,-1%
Cc1cc(NC(=O)CSCC(=O)N2CCN(c3ccccc3)CC2)no1,3%,nt,nt,0%,nt,nt
CC(/C=C/c1ccco1)=N\NC(=O)c1cc(Cl)ccc1O,-7%,91*,-27%,-17%,27*,20%
CCOC(=O)c1cc(-c2ccccc2)n(CCC(=O)NCc2ccccc2Cl)c1C,0%,nt,nt,nt,nt,nt
Cc1ccnc(NC(=O)C2COc3ccccc3O2)c1 (configuration not stated),1%,56*,1%,-9%,65*,-14%
COc1cccc(C(=O)OCC(=O)c2c[nH]c3ccccc23)c1O,5%,93*,3%,4%,34*,-5%
CC(C(=O)NC(=O)NC1CCCCC1)N(C)CC(=O)Nc1ccc(F)c(F)c1F (configuration not stated),0%,nt,nt,-5%,nt,nt
O=C(CN(c1cccc(C(F)(F)F)c1)S(=O)(=O)c1ccc(Cl)c([N+](=O)[O-])c1)NCc1ccc(F)cc1,-5%,15,-4%,-18%,6,-2%
Oc1ccc(-c2csc(-c3cccnc3)n2)c(O)c1,-8%,111*,-1%,3%,35*,-7%
Nc1cccc2c3c(oc12)CCCC3,-5%,11,?,0%,9.4*,0%
Cc1ccc(C(=O)CSc2nnc(-c3ccccc3)n2-c2ccccc2)o1,-16%,-2,6%,19%,-4,-1%
O=C1c2cccc3c2[C@@H](CCC3)CN1[C@@H]1CN2CCC1CC2,1%,nt,nt,nt,nt,nt
CCN(CC)CCCNC(=O)CCCn1ncn2c(cc3occc32)c1=O,-2%,nt,nt,nt,nt,nt
O=C(Nc1ccccc1)Nc1c(F)cccc1F,-8%,43*,-1%,1%,41*,-10%
COc1ccc(CNC(=O)CCc2c(C)c3cc4c(C)c(C)oc4cc3oc2=O)cc1OC,1%,nt,nt,nt,nt,nt
Cc1cccc2[nH]c(SCC(=O)O)nc12,0%,-10,2%,-9%,-5,1%
Clc1ccc2oc(-c3ccccn3)nc2c1,-3%,118*,-9%,-21%,44*,-1%
COc1ccc2cc3cc(C(=O)N4CCCCC4C)oc3nc2c1 (configuration not stated),4%,64*,nt,-24%,34*,-1%
O=C1CCC(=O)N1c1cccc(-c2nc3ccccc3o2)c1,6%,43,0%,1%,7,4%
N#Cc1cn(CCOc2ccccc2F)c2ccccc12,-3%,65,-22%,-12%,18*,0%
COc1cccc(CNC(=O)c2ccc(NC(=O)N3CCCCc4ccccc43)cc2)c1,-3%,nt,nt,nt,nt,nt
COc1ccc(/C=N/n2c(C)nc3ccccc3c2=O)cc1,2%,38,2%,12%,-2,1%
